Results filed as inconclusive are left out. A call without a number means that no potency is given here. A structure can be active in one record and inactive in another. Active and inactive are the calls of the source. Unless noted, calls follow the shape of the dose curve; as a rule, active = well fitted curve in the direction sought with a large enough effect; inconclusive = small, poorly fitted or top-dose-only effect, or another doubt; inactive = no such curve, though single readings can be large; an effect the other way counts as inactive or inconclusive.
How the values were obtained:
[1] = High Content Imaging Cell-Based qHTS for Inhibitors of the mTORC1 Signaling Pathway in MEF Cells (AID 2667); also: potency is read from the fitted curve at half-maximal effect
Method in brief: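 Immunofluorescence for rpS6 phosphorylation in MEFs of Tsc2-/-, p53-/- background rescued with WT Tsc2. Compound exposure lasted 24 hrs. Inhibition was scored against rapamycin-treated control wells.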

[2] = Cytometry Cell-Based qHTS for Inhibitors of the mTORC1 Signaling Pathway in MEF cells (AID 2668); also: potency is read from the fitted curve at half-maximal effect
Method in brief: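 MEFs (Tsc2-/-, p53-/- stably expressing WT Tsc2) treated 24 h at 37 degree Celsius, fixed, stained with Alexa-488 anti-phospho-rpS6 Ser235/236 and propidium iodide; Acumen laser scanning. Reported as % positive cells, phospho-S6 normalized to PI.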

[3] = biological target: Ubiquitin carboxyl-terminal hydrolase 2 (Homo sapiens) (UniProt O75604); experiment: qHTS Validation Assay for Inhibitors of Ubiquitin-specific Protease USP2a Using CHOP2 as the Reporter (AID 463106)
Method in brief: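 10nM USP2 core + cpd, 30min RT; add 25nM Ub-CHOP2/25nM substrate; 60min RT; FI 485/531nm. Buffer Tris pH 8.0, CaCl2, BME, CHAPS. Norm. to NEM = 100% inhibition; time-zero read flags fluorescent artifacts.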

[4] = biological target: Tumor susceptibility gene 101 protein (Homo sapiens) (UniProt Q99816); experiment: qHTS Validation Assay for Iinhibitors of HIV-1 Budding by Blocking the Interaction of PTAP/TSG101 (AID 485342; calls by dose curve)
Method in brief: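 Tsg101 binding domain (10 uM) with FITC-labeled PTAP peptide (50 nM) in HEPES pH 7.5 buffer, 20 min at r.t. with compounds. Binding measured by fluorescence polarization.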

[5] = biological target: Beta-2 adrenergic receptor (Homo sapiens) (UniProt P07550); experiment: qHTS validation assay of beta-arrestin-biased ligands of beta2-adrenergic receptor (AID 485366)
Method in brief: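 Arrestin-recruitment (Tango) reporter: ligand-bound beta2-AR recruits beta-arrestin, releasing tTA, which upregulates luciferase. Titrations of up to 46 microM incubated 18 hr at 37 degrees C before luminescent readout.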

[6] = biological target: Thioredoxin reductase 1, cytoplasmic (Rattus norvegicus) (UniProt O89049); experiment: qHTS Assay for Substrates of Mammalian Selenoprotein Thioredoxin Reductase 1 (TrxR1) (AID 488772);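 also: NADPH fluorescence in the first read after selenite addition and not the 8 min delta; series mostly up to about 57 µM; a drop in NADPH fluorescence below the no-compound background marks a TrxR1 substrate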
Method in brief: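 Quantitative HTS in Tris-HCl buffer at pH 7.5 with EDTA and Tween-20, using rat TrxR1, 400 uM NADPH and 400 uM selenite (final). A fall in initial NADPH fluorescence relative to background marked substrate behaviour.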

[7] = biological target: Thioredoxin reductase 1, cytoplasmic (Rattus norvegicus) (UniProt O89049); experiment: qHTS Assay for Inhibitors of Mammalian Selenoprotein Thioredoxin Reductase 1 (TrxR1) (AID 488773); conditions: Potency: inhibition; also: nearly all actives have a fitted effect of over 40% in size; also: potency is read from the fitted curve at half-maximal effect
Method in brief: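 Steps: enzyme (90 nM) plus NADPH (400 uM final), 5 min at ~22 deg C; compound added, 15 min; selenite (400 uM final) added; fluorescence followed for 8 min. Concentration-response curves derived from the normalized delta values.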

[8] = biological target: Flap endonuclease 1 (Homo sapiens) (UniProt P39748); experiment: qHTS Validation Assay for the Inhibitors of Human Flap endonuclease 1 (FEN1) (AID 488816); also: potency is read from the fitted curve at half-maximal effect
Method in brief: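 Readings taken at 0 and 15 min after starting the reaction with 50 nM (final) substrate supplied the signal. Compounds had first sat with 10 nM FEN1 reagent for 15 min at room temperature. Values come from Hill-equation concentration-response fits.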

[9] = biological target: Chromobox protein homolog 1 (Homo sapiens) (UniProt P83916); experiment: qHTS Validation Assay for Inhibitors of HP1-beta Chromodomain Interactions with Methylated Histone Tails (AID 488953); also: nearly all actives have a fitted effect of over 50% in size; also: potency is read from the fitted curve at half-maximal effect
Method in brief: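 Measured as loss of AlphaScreen luminescence from streptavidin donor and nickel acceptor beads (10 ug/mL final) bridging HP1-beta and biotin-H3(1-18)K9me3, each 50 nM. Compounds met the preassembled complex for 30 min at RT.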

[10] = biological target: DNA polymerase III PolC-type (Bacillus subtilis (strain 168)) (UniProt P13267); experiment: qHTS Validation Assay for the Inhibitors of DNA Replication in Gram-Positive Bacteria (AID 485295);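 also: PicoGreen fluorescence of double-stranded DNA made on primed circular M13 template; series mostly up to about 57 µM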
Method in brief: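 Reconstituted B. subtilis Pol III holoenzyme (PolC, beta clamp, SSB, primase) preincubated with compound, then M13Gori single-stranded circular template with dNTPs/NTPs added; room temperature reaction. Stopped with EDTA/PicoGreen; dsDNA fluorescence read, EDTA as full-inhibition control.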

[11] = qHTS Validation Assay to Find Inhibitors of Chronic Active B-Cell Receptor Signaling (AID 485345; active = well fitted curve in the direction sought with a large enough effect in the main read-out, with a control signal flat, not every such curve was filed as active)
Method in brief: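 Read-out: ratio of filter-corrected green (IkappaBalpha fusion) to red (native) luciferase signal in doxycycline-induced TMD8 cells after 4 h at 37C. Titration spanned 46 uM–3 nM; Data were normalised to basal cells and 10 uM MG-132 wells.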

[12] = Quantitative high throughput screen for delayed death inhibitors of the malarial parasite plastid, 96 hour incubation (AID 488745);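 also: luciferase-expressing P. falciparum in erythrocytes at 2% hematocrit and 0.1% parasitemia; series mostly up to about 29 µM; nearly all actives have a fitted effect of over 70% in size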
Method in brief: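 Growth of reporter-bearing P. falciparum in red cells is measured after 96 h with compound, covering two erythrocytic cycles. Luminescence from the integrated luciferase serves as the growth signal.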

[13] = Quantitative high throughput screen for delayed death inhibitors of the malarial parasite plastid, 48 hour incubation (AID 488752); also: nearly all actives have a fitted effect of over 65% in size
Method in brief: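 One parasite generation (48 h, 37 C, 5% CO2) of luciferase-reporter P. falciparum in erythrocytes is run with test compound; decreased luminescence indicates inhibited growth.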

[14] = biological target: Methanococcus maripaludis chaperonin (MmCpn) (UniProt Q6LX38); experiment: High-Throughput Screening for Modulators of Cytosolic Chaperonin Activity: MmCpn Primary Screen (AID 488978);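 also: 50 nM MmCpn enzyme hydrolysing 30 µM ATP at 37 °C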
Method in brief: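 MmCpn at 50 nM final was preincubated 5 min at RT with compound. ATP was then added at 30 uM final for 10 min at 37 C. ADP formed was detected by Transcreener HTRF (665/590 nm).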

[15] = biological target: Transient receptor potential cation channel subfamily V member 1 (Homo sapiens) (UniProt Q8NER1); experiment: HTS Assay for Compounds that Act as Enhancers of the Vanilloid Receptor 1 (AID 488979)
Method in brief: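 Calcium influx kinetics via Fluo-8 (480/520 nm) in TRPV1-expressing cells, 2000/well cultured overnight at 35.5C. Compound-alone read 3 min (agonist phase), followed by EC20 capsaicin challenge for 2 min (enhancer phase).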

[16] = biological target: Thyrotropin receptor (Homo sapiens) (UniProt P16473); experiment: qHTS Assay for Antagonists of the Thyroid Stimulating Hormone Receptor (AID 488980); also: series mostly up to about 58 µM
Method in brief: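 TSHR-transfected HEK293 cells (2000/well) in HEPES-buffered HBSS with 70 uM RO 20-1724 were stimulated with 4 nM TSH (EC80, final) in the presence of compound. cAMP was measured by HTRF competition after lysis and 30 min at RT.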

[17] = biological target: D(1A) dopamine receptor (Homo sapiens) (UniProt P21728); experiment: HTS Assay for Allosteric Agonists of the Human D1 Dopamine Receptor: Primary Screen for Agonists (AID 488981)
Method in brief: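 Calcium flux in an inducible, force-coupled HEK293 Trex D1 line (overnight at 30 C): agonist mode is the 180 s kinetic read after compound; potentiator mode is the following 180 s read after dopamine at EC20.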

[18] = biological target: ATP-dependent 6-phosphofructokinase (Trypanosoma brucei brucei) (UniProt O15648); experiment: qHTS Validation Assay to Find Inhibitors of T. brucei phosphofructokinase (AID 485368); also: potency is read from the fitted curve at half-maximal effect
Method in brief: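 Steps: substrate mix (0.5 mM F6P, 0.1 mM ATP, MgCl2, TEA pH 8.0); compound; 1.25 nM T. brucei PFK; 45 min RT; ATP depletion 10 min; ADP-to-ATP detection 10 min; luminescence read; curve fitting and classification.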

[19] = biological target: M-phase phosphoprotein 8 (Homo sapiens) (UniProt Q99549); experiment: qHTS Validation Assay for Inhibitors for MPP8 Chromodomain Interactions with Methylated Histone Tails (AID 488949); also: nearly all actives have a fitted effect of over 55% in size; also: potency is read from the fitted curve at half-maximal effect
Method in brief: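 MPP8 (50 nM) was pre-bound to 50 nM biotinylated H3(1-18)K9me3 peptide in PBS pH 7.4 with 0.01% Tween-20. Compounds were then added for 30 min at room temperature, and complex disruption was read by AlphaScreen with streptavidin donor and nickel-chelate acceptor beads.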

[20] = Validation screen for small molecules that induce DNA re-replication in MCF 10A normal breast cells (AID 463097); also: nearly all actives have a fitted effect of over 60% in size
Method in brief: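 MCF 10A cells exposed to compound 48 hr at 37 C, 5% CO2, then Hoechst-stained 40 min. Laser-scanning imaging of nuclear DNA content (405 nm ex, 500-530 nm em); re-replication scored as rise in nuclei with elevated fluorescence intensity.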

Sequence of Ubiquitin carboxyl-terminal hydrolase 2 (Homo sapiens) (O75604 whole entry, looked up): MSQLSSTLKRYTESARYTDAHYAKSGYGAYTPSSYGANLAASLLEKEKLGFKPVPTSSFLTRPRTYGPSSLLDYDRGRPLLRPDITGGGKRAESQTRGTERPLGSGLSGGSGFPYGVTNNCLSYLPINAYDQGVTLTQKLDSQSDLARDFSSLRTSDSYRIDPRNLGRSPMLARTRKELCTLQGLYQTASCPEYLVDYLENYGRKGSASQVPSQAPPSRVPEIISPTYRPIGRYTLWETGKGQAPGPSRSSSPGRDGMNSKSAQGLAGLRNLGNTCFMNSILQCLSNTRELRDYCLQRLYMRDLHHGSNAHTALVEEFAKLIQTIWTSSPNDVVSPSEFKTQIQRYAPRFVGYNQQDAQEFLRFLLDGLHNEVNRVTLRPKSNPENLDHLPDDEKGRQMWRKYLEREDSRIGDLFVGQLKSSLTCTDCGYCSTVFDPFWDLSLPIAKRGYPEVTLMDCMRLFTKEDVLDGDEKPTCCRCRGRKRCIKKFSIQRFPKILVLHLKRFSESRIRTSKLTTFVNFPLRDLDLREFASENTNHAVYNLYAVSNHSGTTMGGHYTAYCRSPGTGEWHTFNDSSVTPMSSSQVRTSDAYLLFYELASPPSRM
Sequence of Beta-2 adrenergic receptor (Homo sapiens) (P07550 whole entry, looked up): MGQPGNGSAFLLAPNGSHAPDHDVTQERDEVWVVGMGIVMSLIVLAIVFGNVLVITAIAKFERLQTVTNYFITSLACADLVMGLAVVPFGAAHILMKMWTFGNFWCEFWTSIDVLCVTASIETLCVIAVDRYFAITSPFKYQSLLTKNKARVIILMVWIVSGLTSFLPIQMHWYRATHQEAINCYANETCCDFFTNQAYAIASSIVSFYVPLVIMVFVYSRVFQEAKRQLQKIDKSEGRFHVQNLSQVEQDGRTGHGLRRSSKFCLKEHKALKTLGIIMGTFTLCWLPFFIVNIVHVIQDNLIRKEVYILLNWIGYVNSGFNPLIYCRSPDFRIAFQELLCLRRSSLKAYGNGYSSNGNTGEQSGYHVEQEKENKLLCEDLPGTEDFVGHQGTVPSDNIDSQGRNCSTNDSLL
Sequence of Methanococcus maripaludis chaperonin (MmCpn) (Q6LX38 1-543): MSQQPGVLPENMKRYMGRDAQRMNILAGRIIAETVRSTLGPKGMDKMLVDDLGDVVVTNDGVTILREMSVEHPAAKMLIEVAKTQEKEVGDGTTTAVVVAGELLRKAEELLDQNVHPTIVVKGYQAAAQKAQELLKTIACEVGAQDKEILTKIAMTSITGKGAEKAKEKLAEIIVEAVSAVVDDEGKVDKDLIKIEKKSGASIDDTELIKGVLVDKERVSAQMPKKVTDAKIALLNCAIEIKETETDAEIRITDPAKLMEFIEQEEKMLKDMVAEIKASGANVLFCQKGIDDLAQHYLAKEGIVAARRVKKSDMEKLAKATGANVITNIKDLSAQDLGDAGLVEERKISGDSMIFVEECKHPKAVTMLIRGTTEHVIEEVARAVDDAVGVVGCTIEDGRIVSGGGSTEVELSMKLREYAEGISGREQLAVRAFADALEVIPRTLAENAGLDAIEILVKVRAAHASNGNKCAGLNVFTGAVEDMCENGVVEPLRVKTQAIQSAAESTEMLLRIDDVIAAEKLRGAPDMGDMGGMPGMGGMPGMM
Sequence of Thyrotropin receptor (Homo sapiens) (P16473 whole entry, looked up): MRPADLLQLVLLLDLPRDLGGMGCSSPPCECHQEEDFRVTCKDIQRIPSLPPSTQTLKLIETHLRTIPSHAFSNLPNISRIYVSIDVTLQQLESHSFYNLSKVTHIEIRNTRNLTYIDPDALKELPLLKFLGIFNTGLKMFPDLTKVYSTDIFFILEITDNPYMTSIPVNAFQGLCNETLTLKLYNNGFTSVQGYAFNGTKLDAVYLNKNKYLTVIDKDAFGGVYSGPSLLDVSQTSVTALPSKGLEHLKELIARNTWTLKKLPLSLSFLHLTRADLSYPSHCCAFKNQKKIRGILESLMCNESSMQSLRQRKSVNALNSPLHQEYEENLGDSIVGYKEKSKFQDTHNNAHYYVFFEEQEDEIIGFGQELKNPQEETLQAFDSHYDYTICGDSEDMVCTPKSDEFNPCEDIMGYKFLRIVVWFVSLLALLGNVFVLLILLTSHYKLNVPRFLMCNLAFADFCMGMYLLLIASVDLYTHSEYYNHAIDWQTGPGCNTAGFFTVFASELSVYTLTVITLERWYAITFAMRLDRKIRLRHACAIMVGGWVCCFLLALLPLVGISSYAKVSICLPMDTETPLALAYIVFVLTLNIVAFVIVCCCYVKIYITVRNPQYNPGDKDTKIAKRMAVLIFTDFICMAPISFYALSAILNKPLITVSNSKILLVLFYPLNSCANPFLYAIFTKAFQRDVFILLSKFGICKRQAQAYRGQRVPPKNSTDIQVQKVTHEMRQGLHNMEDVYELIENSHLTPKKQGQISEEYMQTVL
Sequence of DNA polymerase III PolC-type (Bacillus subtilis (strain 168)) (P13267 whole entry, looked up): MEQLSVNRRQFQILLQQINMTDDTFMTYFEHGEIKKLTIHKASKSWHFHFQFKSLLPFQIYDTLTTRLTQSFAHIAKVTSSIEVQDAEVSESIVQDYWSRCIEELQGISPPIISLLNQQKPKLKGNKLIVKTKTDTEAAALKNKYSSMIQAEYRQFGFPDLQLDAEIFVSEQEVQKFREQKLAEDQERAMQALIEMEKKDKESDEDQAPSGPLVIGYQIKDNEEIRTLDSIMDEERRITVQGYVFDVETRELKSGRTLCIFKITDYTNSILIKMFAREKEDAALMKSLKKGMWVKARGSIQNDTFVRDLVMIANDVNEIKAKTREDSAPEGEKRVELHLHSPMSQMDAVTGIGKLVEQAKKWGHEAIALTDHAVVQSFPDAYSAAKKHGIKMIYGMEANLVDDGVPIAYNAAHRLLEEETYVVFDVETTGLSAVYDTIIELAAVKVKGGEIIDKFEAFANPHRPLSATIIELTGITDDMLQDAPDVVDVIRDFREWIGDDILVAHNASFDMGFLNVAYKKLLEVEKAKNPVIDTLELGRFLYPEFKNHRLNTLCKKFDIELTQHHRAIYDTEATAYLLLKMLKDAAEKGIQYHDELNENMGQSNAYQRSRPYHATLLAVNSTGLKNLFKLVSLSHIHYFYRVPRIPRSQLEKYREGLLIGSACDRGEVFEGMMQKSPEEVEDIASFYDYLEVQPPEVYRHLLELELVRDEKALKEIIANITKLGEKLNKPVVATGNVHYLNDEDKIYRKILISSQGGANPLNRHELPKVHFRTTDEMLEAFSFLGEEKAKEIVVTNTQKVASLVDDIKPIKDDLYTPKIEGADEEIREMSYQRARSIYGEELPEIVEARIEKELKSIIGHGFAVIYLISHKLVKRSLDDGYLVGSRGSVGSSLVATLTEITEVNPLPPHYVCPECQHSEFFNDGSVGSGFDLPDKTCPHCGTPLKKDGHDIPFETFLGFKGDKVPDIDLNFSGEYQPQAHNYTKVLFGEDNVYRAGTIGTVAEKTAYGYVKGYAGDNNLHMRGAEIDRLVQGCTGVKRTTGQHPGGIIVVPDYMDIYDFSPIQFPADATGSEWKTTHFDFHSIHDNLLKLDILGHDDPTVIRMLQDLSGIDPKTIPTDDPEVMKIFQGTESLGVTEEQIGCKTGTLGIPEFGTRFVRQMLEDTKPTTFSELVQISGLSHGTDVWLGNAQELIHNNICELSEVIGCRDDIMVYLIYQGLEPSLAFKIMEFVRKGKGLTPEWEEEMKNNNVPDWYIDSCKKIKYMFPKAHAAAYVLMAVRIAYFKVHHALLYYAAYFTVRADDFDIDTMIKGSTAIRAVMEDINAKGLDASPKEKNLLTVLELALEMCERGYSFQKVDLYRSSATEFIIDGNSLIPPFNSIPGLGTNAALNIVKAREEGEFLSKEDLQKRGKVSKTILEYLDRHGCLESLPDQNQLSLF
Sequence of Flap endonuclease 1 (Homo sapiens) (P39748 whole entry, looked up): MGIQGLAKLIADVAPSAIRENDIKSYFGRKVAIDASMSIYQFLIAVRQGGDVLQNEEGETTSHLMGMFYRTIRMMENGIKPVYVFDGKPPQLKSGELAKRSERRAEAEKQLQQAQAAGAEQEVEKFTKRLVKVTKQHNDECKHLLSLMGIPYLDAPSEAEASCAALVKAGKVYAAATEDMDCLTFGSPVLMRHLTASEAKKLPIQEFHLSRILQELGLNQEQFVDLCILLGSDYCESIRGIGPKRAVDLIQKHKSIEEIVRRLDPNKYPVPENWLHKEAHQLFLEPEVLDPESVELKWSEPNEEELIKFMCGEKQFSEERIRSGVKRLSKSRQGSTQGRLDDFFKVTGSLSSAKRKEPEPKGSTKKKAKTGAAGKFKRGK
Sequence of Thioredoxin reductase 1, cytoplasmic (Rattus norvegicus) (O89049 whole entry, looked up): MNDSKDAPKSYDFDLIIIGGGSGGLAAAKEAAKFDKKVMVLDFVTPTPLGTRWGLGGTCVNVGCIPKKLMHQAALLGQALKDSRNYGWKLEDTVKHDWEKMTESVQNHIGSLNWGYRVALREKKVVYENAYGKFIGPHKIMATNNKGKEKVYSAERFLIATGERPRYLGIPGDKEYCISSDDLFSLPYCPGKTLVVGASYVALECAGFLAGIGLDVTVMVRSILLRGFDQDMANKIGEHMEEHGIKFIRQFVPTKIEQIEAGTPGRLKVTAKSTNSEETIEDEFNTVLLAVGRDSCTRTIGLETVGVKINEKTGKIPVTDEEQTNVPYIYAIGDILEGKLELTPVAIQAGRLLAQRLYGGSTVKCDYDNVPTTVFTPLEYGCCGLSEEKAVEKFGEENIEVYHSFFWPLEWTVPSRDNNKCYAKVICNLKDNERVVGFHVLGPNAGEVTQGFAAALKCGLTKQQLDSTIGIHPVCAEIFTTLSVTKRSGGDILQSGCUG
Sequence of Chromobox protein homolog 1 (Homo sapiens) (P83916 whole entry, looked up): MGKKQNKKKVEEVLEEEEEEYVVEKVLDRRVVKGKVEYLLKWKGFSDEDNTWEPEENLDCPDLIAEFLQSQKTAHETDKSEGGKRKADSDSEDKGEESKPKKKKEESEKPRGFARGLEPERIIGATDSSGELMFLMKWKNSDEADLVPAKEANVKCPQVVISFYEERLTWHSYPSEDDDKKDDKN

SMILES | Potency [1] | Potency [2] | Potency [3] | outcome [4] | outcome [5] | Potency [6] | Potency [7] | Potency [8] | Potency [9] | Potency [10] | outcome [11] | Potency [12] | Potency [13] | outcome [14] | outcome [15] | outcome [16] | Potency [17] | Potency [18] | Potency [19] | Potency [20]
COc1ccc2c(c1)CCC1C2CC[C@@]2(C)C1CC[C@@H]2NCCCCCCN1C(=O)CCC1=O (stereo partly drawn) | 3.69 µM (active) | 4.65 µM (active) | inactive | inactive | inactive | inactive | inactive | inactive | inactive | – | – | – | – | – | – | – | – | – | – | –
CCCCCCCCCCCCCCCCCCNC(=O)OCC(COP(=O)([O-])OCC[n+]1ccsc1)OC (stereo not drawn) | inactive | inactive | – | inactive | inactive | inactive | inactive | inactive | inactive | inactive | inactive | inactive | inactive | inactive | inactive | inactive | inactive | – | – | –
C[N+](C)(C)CCOP(=O)(O)OP(=O)([O-])OC[C@H]1O[C@@H](n2ccc(N)nc2=O)[C@H](O)[C@@H]1O | inactive | inactive | inactive | inactive | inactive | inactive | inactive | inactive | inactive | – | inactive | – | – | inactive | – | – | inactive | inactive | inactive | –
CNC(=O)[C@H]1O[C@@H](n2cnc3c(NCc4cccc(I)c4)ncnc32)[C@H](O)[C@@H]1O | inactive | inactive | inactive | inactive | inactive | inactive | inactive | inactive | – | inactive | – | – | – | inactive | – | – | inactive | – | inactive | –
NC(=S)NCCC[C@H](N)C(=O)O | inactive | inactive | inactive | inactive | inactive | inactive | inactive | – | 10 µM (active) | – | inactive | – | – | inactive | – | – | inactive | 19 µM (active) | inactive | –
N=c1ccn2c(n1)O[C@H]1[C@H](O)[C@@H](CO)O[C@H]12 | inactive | – | inactive | inactive | inactive | inactive | inactive | inactive | inactive | inactive | inactive | – | – | inactive | – | – | inactive | inactive | inactive | –
N.N.N.N.N.N.N.N.N.N.N.N.N.N.O.O.[Ru+4].[Ru+5].[Ru+5] | inactive | inactive | – | inactive | inactive | – | – | – | 4.47 µM (active) | – | – | – | – | – | – | – | inactive | – | 8.44 µM (active) | –
O=C1NC(=O)/C(=C/c2ccc(-c3ccc(F)cc3O)o2)S1 | inactive | inactive | inactive | inactive | inactive | inactive | – | 26.7 µM (active) | 39.8 µM (active) | – | – | – | – | inactive | – | – | – | – | – | –
NS(=O)(=O)C#Cc1ccccc1 | inactive | – | inactive | inactive | inactive | inactive | 4.74 µM (active) | inactive | inactive | inactive | – | – | – | inactive | – | – | inactive | inactive | inactive | –
Clc1ccc(N2CCN(Cc3cc4ccccn4n3)CC2)cc1 | inactive | inactive | inactive | inactive | inactive | inactive | inactive | inactive | – | – | inactive | – | – | inactive | – | – | inactive | inactive | inactive | –
Nc1nc(SCc2ccc([N+](=O)[O-])cc2)c2ncn([C@@H]3O[C@H](CO)[C@@H](O)[C@H]3O)c2n1 | inactive | inactive | inactive | inactive | inactive | – | inactive | inactive | inactive | inactive | – | – | – | inactive | – | – | inactive | – | inactive | –
Nc1nc(Nc2ccccc2)nc2c1ncn2[C@@H]1O[C@H](CO)[C@@H](O)[C@H]1O | inactive | inactive | inactive | inactive | inactive | inactive | inactive | inactive | inactive | inactive | – | – | – | inactive | – | – | inactive | – | inactive | –
NCC1OC(O[C@H]2[C@H](O)[C@@H](OC3C(O)C(N)CC(N)C3OC3OC(CO)C(O)C(O)C3N)O[C@@H]2CO)C(N)C(O)C1O (stereo partly drawn) | inactive | inactive | inactive | inactive | inactive | inactive | inactive | inactive | inactive | – | inactive | – | – | inactive | – | – | inactive | – | inactive | –
O=C(Nc1ccccc1)c1cc([N+](=O)[O-])ccc1Cl | inactive | – | inactive | inactive | inactive | inactive | inactive | inactive | inactive | inactive | – | – | – | inactive | inactive | inactive | – | inactive | inactive | inactive
OC[C@H]1O[C@@H](n2cnc3c(Nc4ccccc4)ncnc32)[C@H](O)[C@@H]1O | inactive | inactive | inactive | inactive | inactive | inactive | inactive | inactive | 0.006 µM (active) | inactive | – | – | – | inactive | – | – | inactive | – | inactive | –
CN1CCc2ccccc2Cc2[nH]c3ccccc3c2CC1 | inactive | – | inactive | inactive | inactive | inactive | – | inactive | – | inactive | inactive | – | – | inactive | inactive | inactive | – | – | 50.1 µM (active) and inactive | –
C=C[C@H]1CN2CC[C@@H]1C[C@@H]2[C@@H](O)c1ccnc2ccc(OC)cc12 | inactive | inactive | – | inactive | inactive | inactive | – | – | inactive | inactive | inactive | – | – | inactive | – | – | – | inactive | – | –

Reference: PubChem BioAssay (NCATS)
